Experimental data published in PubChem BioAssay (NCATS).
Results filed as inconclusive are left out. Where a call stands in place of a potency, no number is given. Unmarked numbers belong to inactive results. Activity calls are given as the source filed them. Calls follow the shape of the dose curve; as a rule, active = well fitted curve in the direction sought with a large enough effect; inconclusive = small, poorly fitted or top-dose-only effect, or another doubt; inactive = no such curve, though single readings can be large; an effect the other way counts as inactive or inconclusive.

Experiments:
[1] = molecular target: Cellular tumor antigen p53 (Homo sapiens) (UniProt P04637); experiment: Primary qHTS for small molecule compounds that upregulate eGFP-tagged delta133p53alpha (in N-terminal) cells. (AID 2060322); details: NCI-H358 eGFP-delta133p53alpha fluorescence, 24 h; activation: active compounds read high; also: nearly all actives have a fitted effect of over 75% in size; also: potency is read from the fitted curve at half-maximal effect;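 as to activation: cells pre-induced with doxycycline then dosed without doxycycline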
Chain of Cellular tumor antigen p53 (Homo sapiens) (P04637 whole entry, looked up): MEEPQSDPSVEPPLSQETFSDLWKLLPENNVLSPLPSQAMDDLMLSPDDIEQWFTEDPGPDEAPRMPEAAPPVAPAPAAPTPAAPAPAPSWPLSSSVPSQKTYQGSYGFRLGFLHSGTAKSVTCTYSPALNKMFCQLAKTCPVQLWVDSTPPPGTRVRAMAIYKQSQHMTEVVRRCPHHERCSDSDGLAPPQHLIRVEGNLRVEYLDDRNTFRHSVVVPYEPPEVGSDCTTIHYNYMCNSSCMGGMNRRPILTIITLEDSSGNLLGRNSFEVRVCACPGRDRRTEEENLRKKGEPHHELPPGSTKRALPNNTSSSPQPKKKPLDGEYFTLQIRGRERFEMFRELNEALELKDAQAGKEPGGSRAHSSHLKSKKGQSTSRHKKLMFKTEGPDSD
Outline: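 NCI-H358 cells pre-induced 24 h with 10 ng/ml doxycycline for eGFP-delta133p53alpha, plated dox-free and exposed 24 h at 37C to titrated compounds. Fixed, Hoechst-stained; gated GFP peak intensity by laser scanning cytometry, normalized to DMSO (0%) and 57.5 uM 5-azacytidine (100%).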

[2] = molecular target: Aldehyde dehydrogenase, mitochondrial (Homo sapiens) (UniProt P05091); experiment: qHTS for Inhibitors of the Aldehyde Dehydrogenase Family (ALDH2) Primary screen (AID 2061308); details: ALDH2 enzyme inhibition qHTS, 1536-well; series mostly up to 56 µM; also: nearly all actives have a fitted effect of over 55% in size
[3] = molecular target: Retinaldehyde dehydrogenase 3 (Homo sapiens) (UniProt P47895); experiment: qHTS for Inhibitors of the Aldehyde Dehydrogenase Family (ALDH1A3) Primary screen (AID 2061315); details: ALDH inhibition qHTS; series mostly up to 56 µM

| SMILES | activation [1] | Potency [2] | Potency [3] | Potency [1] |
| --- | --- | --- | --- | --- |
| C=C[C@H]1[C@H](O[C@@H]2O[C@H](CO)[C@@H](O)[C@H](O)[C@H]2O)OC=C2C(=O)N3Cc4c([nH]c5ccccc5c4=O)[C@@H]3C[C@H]21 | 0.893% | inactive | inactive | – |
| C=C(C(=O)O)[C@@H]1CC[C@H](C)[C@@H]2CC(=O)C(C)=C2C1 | -8.04% | inactive | inactive | – |
| Cc1ccc(C)c(NC(=O)[C@@H]2CCCN2S(=O)(=O)c2cccc3cccnc23)c1 | -4.33% | inactive | inactive | – |
| C=C(COC(=O)C(O)C(O)CN)C12OC1C1(C)C(=CC2=O)C(O)C(O)CC1C (stereo not given) | -7.63% | inactive | inactive | – |
| Cc1c(O)cc2c(c1O)COC1(O)CCCOC21 (stereo not given) | -17.6% | inactive | inactive | – |
| CC1(C)CC[C@]23CO[C@@]4(CCC5[C@@]6(C)CC[C@H](O[C@@H]7OC[C@H](O[C@@H]8O[C@H](CO)[C@@H](O)[C@H](O)[C@H]8O[C@@H]8OC[C@@H](O)[C@H](O)[C@H]8O)[C@H](O)[C@H]7O)[C@@](C)(CO)C6CC[C@@]5(C)[C@]4(C)CC2=O)[C@@H]3C1 (stereo not given in full) | 18.3% | inactive | inactive | – |
| CC(=O)O[C@@H]1[C@@H](O)[C@H](O[C@@H]2[C@@H](O)[C@@H](O)[C@H](O[C@H]3[C@H](O[C@H]4[C@H](O[C@H]5CC[C@@]6(C)C(CC[C@]7(C)C6CC=C6[C@@H]8CC(C)(C)CC[C@]8(C(=O)O)CC[C@]67C)[C@]5(C)CO)O[C@H](CO)[C@@H](O)[C@@H]4O)OC[C@@H](O)[C@@H]3O)O[C@H]2C)OC[C@H]1O (stereo not given in full) | -3.05% | inactive | inactive | – |
| CC/C=C\CC1C(CC(=O)O)CCC1OC1OC(CO)C(O)C(O)C1O (stereo not given) | 0% | inactive | inactive | – |
| CC1=CC(=O)C[C@H]2[C@@H]1CC[C@@H](C)[C@]21CO[C@H](c2ccoc2)C1=O | -3.82% | inactive | inactive | – |
| C=CCC/C=C/C#CCCCCCCCC[C@H]1C(=O)O[C@H](C)[C@@H]1O | 8.4% | inactive | inactive | – |
| COc1ccc(C2(N(C)C(=O)c3ccc(NC(=O)c4ccco4)cc3)CCOCC2)cc1 | -10.7% | inactive | inactive | – |
| CCCCCOc1ccc(C2SC(=O)NC2=O)cc1OCC (stereo not given) | 2.33% | inactive | inactive | – |
| O=C(Nc1cccc2cccnc12)c1ccc(N2C(=O)[C@@H]3C4C=CC(C4)[C@@H]3C2=O)cc1 | 2.33% | inactive | inactive | – |
| N#C/C(=C1\Nc2ccccc2S1)c1ccnc(NCCc2cccnc2)n1 | – | inactive | inactive | 19 µM (active) |
| C=C(C(=O)OC)[C@]12O[C@@](C)(CC[C@@]3(O)/C(=C\C)C(=O)O[C@]3(C)C[C@@H]1OC(=O)C(CO)CN1CCCC1C(=O)O)CC2=O (stereo not given in full) | -18.8% | inactive | inactive | – |
| CC(C)c1ccc(CO)cc1O[C@@H]1O[C@H](CO)[C@@H](O)[C@H](O)[C@H]1O | -11.5% | inactive | inactive | – |
| CC(=O)NC1CC(=O)C23C(=O)NC(Cc4c[nH]c5ccccc45)C2C(C)=C(C)C(O)C3/C=C/CC(C)/C=C(/C)C(O)C1O (stereo not given) | 8.93% | inactive | inactive | – |
| C=C(C)[C@@H](C)[C@H]1O[C@]23C[C@]4(CO2)C(CCC2[C@@]5(C)CC[C@H](O[C@@H]6OC[C@H](O)[C@H](O[C@@H]7O[C@H](CO)[C@@H](O)[C@H](O)[C@H]7O)[C@H]6O[C@@H]6O[C@@H](CO)[C@H](O)[C@H]6O)C(C)(C)C5CC[C@]24C)C3[C@@](C)(O)[C@@H]1OC(C)=O (stereo not given in full) | -7.63% | inactive | inactive | – |
| COC(=O)CC(O)CC(O)/C=C/c1c(C)ccc2c1C(OC(C)=O)CC(C)C2 (stereo not given) | -0.763% | inactive | inactive | – |
| COc1cc(CO)ccc1O[C@@H]1O[C@H](CO)[C@@H](O)[C@H](O)[C@H]1O | -7.14% | inactive | inactive | – |
| CN1CCN(S(=O)(=O)c2ccc(-c3cnc(N)c(C(=O)Nc4cccnc4)n3)cc2)CC1 | -18.8% | inactive | inactive | – |
| O=C(O)c1cccc(-c2ccc(-c3cn(C(=O)N4CCCCC4Cc4ccccc4)nn3)cc2)c1 (stereo not given) | -9.67% | inactive | inactive | – |
| CC1=CCC[C@@H]2[C@](CCc3ccoc3)(C(=O)O)[C@H](C)CC[C@@]12C | -28.2% | inactive | inactive | – |

| SMILES | activation [1] | Potency [2] | Potency [3] | Potency [1] |
| --- | --- | --- | --- | --- |
| C/C=C1\[C@H](O[C@@H]2O[C@H](CO)[C@@H](O)[C@H](O)[C@H]2O)OC=C(C(=O)OC)[C@H]1CC(=O)OC | 4.46% | inactive | inactive | – |
| CC(=O)/C=C/C1(O)C(C)CC(O[C@@H]2O[C@H](CO)[C@@H](O)[C@H](O)[C@H]2O)CC1(C)C (stereo not given in full) | 2.68% | inactive | inactive | – |
| O=C(c1ccc2nccnc2c1)N1CCCCC1 | -11% | inactive | inactive | – |
| CCC(C)C(=O)O[C@H]1[C@@H](O[C@H]2O[C@H](CO)[C@@H](O)[C@H](O)[C@H]2O)O[C@H](CO)[C@@H](O)[C@@H]1O (stereo not given in full) | 13.7% | inactive | inactive | – |
| C[C@H]1[C@H](C)CC[C@]2(C(=O)O)CC[C@]3(C(=O)O)C(=CCC4[C@@]5(C)CC[C@H](O[C@@H]6O[C@H](C)[C@@H](O)[C@H](O)[C@H]6O)C(C)(C)C5CC[C@]43C)[C@H]12 (stereo not given in full) | -5.36% | inactive | inactive | – |
| O=C(CCCCCCCCC#CI)Oc1ccccc1 | -8.33% | inactive | inactive | – |
| COC(=O)C1(C)c2[nH]c3ccccc3c2CCN1C(=O)CCl (stereo not given) | – | inactive | inactive | 30.1 µM (active) |
| CC(C)c1ccc2c(c1)C(=O)CC1[C@@](C)(C(=O)O)CCC[C@]21C (stereo not given in full) | -2.68% | inactive | inactive | – |
| CN(C)CCCn1cc(C2=C(c3c[nH]c4ccccc34)C(=O)NC2=O)c2ccccc21 | – | inactive | inactive | 30.1 µM (active) |
| CCn1cc(C2=NOC(C(=O)Nc3c(C)n(C)n(-c4ccccc4)c3=O)C2)c(C)n1 (stereo not given) | 9% | inactive | inactive | – |
| C=C(C)[C@@H]1CC=C(COC(=O)NC(=O)c2ncn3c(=O)n(C)nnc23)CC1 | 10% | inactive | inactive | – |
| C=C(C(=O)O)C1CCC2(C)CCC(O)C(C)(O)C2C1 (stereo not given) | 8.04% | inactive | inactive | – |
| CC1(C)S[C@@H]2[C@H](NC(=O)[C@H](N)c3ccc(O)cc3)C(=O)N2[C@H]1C(=O)O | -5% | inactive | inactive | – |
| COC(=O)[C@H](Cc1cccc(C(=N)N)c1)[C@@H](C)NC(=O)c1ccc(-c2cc[n+]([O-])cc2)cc1 | 8.93% | inactive | inactive | – |
| CC/C=C\CC1C(=O)C=CC1(CCCCCCCC(=O)O)OC(C)=O (stereo not given) | -22.9% | inactive | inactive | – |
| CC(=O)Nc1ccc(S(=O)(=O)Nc2cc(C)on2)cc1 | 11.9% | inactive | inactive | – |
| C=C(C(=O)O)C1CC2=C(C)CCCC2(C)C[C@@H]1O (stereo not given in full) | -16.1% | inactive | inactive | – |
| COc1c(C)c2c(c(O)c1C/C=C(\C)CC/C=C(\C)CCC(=O)O)C(=O)OC2 | 6.11% | inactive | inactive | – |
| CC(C)C(N)C(=O)OCCOCn1cnc2c(=O)[nH]c(N)nc21 (stereo not given) | 8.93% | inactive | inactive | – |
| C[C@@H]1CC[C@]2(C)C3(C)CC[C@@]2(OC3=O)[C@@]12C[C@H](c1ccoc1)OC2=O | 26.7% | inactive | inactive | – |
| CCC[C@@H]1C[C@@H](C(=O)N[C@@H]([C@H]2O[C@H](SC)[C@H](OP(=O)(O)O)[C@@H](O)[C@H]2O)[C@H](C)Cl)N(C)C1 | 13.4% | inactive | inactive | – |
| COc1cccc(CN(C(=O)CC(C)(C)C)[C@H]2C[C@H](C(=O)N3CCNCC3)N(Cc3ccc4c(c3)OCO4)C2)c1 | 1% | inactive | inactive | – |
